Compounds with a hit are over-represented: about 19% of the library has one in this group of screens.
KB-3-1 cytotox – kills parental KB-3-1 adenocarcinoma cells | KB-3-1 viability, CellTiter-Glo ATP luminescence, 72 h | Potency, µM (doses to about 46.1 µM), most hits filed as cytotoxic | 400,000 tested, 1.4% active | AID 1347075; also: nearly all actives have a fitted effect of over 60% in size
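Cytotoxicity in the drug-sensitive parental line KB-3-1 was scored as loss of CellTiter-Glo luminescence following 72 h incubation with compound. Values come from curve fitting of normalized concentration-response data.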
HT1080 IDH1KD tx – HT-1080 IDH1 knockdown cell toxicity (counter line) | HT-1080 IDH1 knockdown viability, ATP luminescence, 48 h | Potency, µM (top dose mostly 46.1 µM), usual class: cytotoxic | 360,000 tested, 2% active
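Cytotoxicity counter-line: IDH1KD HT-1080, 48 h, CellTiter-Glo. Curves classed by r2, magnitude and activity.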
TDP1 cell noCPT – qHTS for Inhibitors of human tyrosyl-DNA phosphodiesterase 1 (TDP1): qHTS in cells in absence of CPT; 420,000 tested, 15% active; Potency, µM (top dose mostly 46.2 µM), usual class: inhibitors; DT40 Tdp1-/- hTDP1 cells, no CPT, ATP luminescence, 48 h; also: nearly all actives have a fitted effect of over 55% in size
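Readout: luminescence from CellTiter-Glo after 30 min in the dark at RT. Cells: DT40 Tdp1-/- with stable hTDP1, 400/well. Exposure: compounds alone, ≥48 hr, 37 °C.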
HT1080NT lethal – kills 2HG-producing HT-1080-NT fibrosarcoma cells | HT-1080-NT fibrosarcoma viability, CellTiter-Glo ATP luminescence, 48 h | Potency, µM (highest dose often 46.1 µM), usual class: cytotoxic | 360,000 tested, 1.6% active | AID 686970;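 also: NT is the 2HG producing partner of a matched IDH1 knockdown line; nearly all actives have a fitted effect of over 55% in size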
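Read-out is CellTiter-Glo luminescence after 10 minutes at room temperature, following 48 hours' compound treatment of HT-1080-NT cells (750 cells/well, RPMI, 5% FBS, 37 degrees C).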
KB-V1 MDR tox – kills drug-selected multidrug resistant KB-V1 cells. Potency, µM (series often up to 46.1 µM), most hits filed as cytotoxic. KB-V1 MDR cells viability, CellTiter-Glo, 72 h. 400,000 tested, 3.4% active. AID 1347076; also: nearly all actives have a fitted effect of over 60% in size
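qHTS viability screen in drug-selected KB-V1 MDR cells: 72 h compound treatment at 37 degrees C, ATP luminescence end point.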
DT40 TDP1 CPT – DT40-hTDP1 cell growth loss with CPT; chicken DT40 Tdp1-/-;hTDP1 cells + 20 nM CPT, ATP luminescence, 48 h; Potency, µM (titrated, usually from 46.2 µM), usual class: inhibitors; 420,000 tested, 12% active; also: nearly all actives have a fitted effect of over 55% in size
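Chicken DT40 Tdp1-/- cells stably complemented with human TDP1 were seeded at 400 cells/well in medium containing 20 nM camptothecin, exposed to pin-transferred compounds, and grown at 37 °C for at least 48 hr. Viability was read as ATP luminescence.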
Large screens that a line does not name were inactive. Calls follow the shape of the dose curve; as a rule, active = well fitted curve in the direction sought with a large enough effect; inconclusive = small, poorly fitted or top-dose-only effect, or another doubt; inactive = no such curve, though single readings can be large; an effect the other way counts as inactive or inconclusive.

Cc1ccc(-n2ncc3c(NCc4ccco4)ncnc32)c(C)c1	TDP1 cell noCPT inconclusive, KB-V1 MDR tox inconclusive, DT40 TDP1 CPT inconclusive
COc1cc(OC)cc(C(=O)NC(=S)NCCc2ccccc2)c1	HT1080 IDH1KD tx 35.5µM, TDP1 cell noCPT inconclusive, HT1080NT lethal inconclusive
COC(=O)c1c(NC(=O)Cc2coc3cc(C)ccc23)sc2c1CCC2	TDP1 cell noCPT 3.26µM (no result: HT1080 IDH1KD tx, HT1080NT lethal)
COc1ccc(C(=O)Nc2ccc(C(=O)OCc3cc(=O)n4nc(C5CC5)sc4n3)cc2)cc1	none (no result: HT1080 IDH1KD tx, HT1080NT lethal)
O=C(CNS(=O)(=O)c1ccc(Br)s1)N1CCCC1	none
CCc1nn(CC(=O)Nc2ccc(C)c(F)c2)c(=O)c2cc3cc(C)ccc3n12	TDP1 cell noCPT inconclusive, DT40 TDP1 CPT inconclusive (no result: HT1080 IDH1KD tx, HT1080NT lethal)
Cc1cc(/C=C(/C#N)c2nc3ccccc3[nH]2)c(C)n1-c1cccc([N+](=O)[O-])c1	KB-3-1 cytotox inconclusive, TDP1 cell noCPT 13µM, KB-V1 MDR tox inconclusive, DT40 TDP1 CPT 16.4µM
COc1ccc(-c2ccc(C)cc2)cc1[C@H]1[C@H]2C=CC[C@@H](C)[C@@H]2C(=O)N1Cc1ccccc1	TDP1 cell noCPT inconclusive, DT40 TDP1 CPT inconclusive
Nc1c(C(=O)Nc2ccccc2)sc2nc(N3CCOCC3)c3c(c12)CCCC3	TDP1 cell noCPT 9.2µM, DT40 TDP1 CPT inconclusive
COc1ccc(C2/C(=C(/O)c3ccc(C)cc3)C(=O)C(=O)N2c2ccccn2)cc1OC (configuration not stated)	KB-V1 MDR tox inconclusive
C/C=C/c1ccc(OCC(O)CN(C)Cc2ccc(SC)cc2)c(OC)c1 (configuration not stated)	TDP1 cell noCPT 23.1µM, DT40 TDP1 CPT inconclusive
CCc1nc(OCc2ccco2)c2sc3nc4c(cc3c2n1)COC(C)(C)C4	KB-3-1 cytotox inconclusive, TDP1 cell noCPT 16.4µM, KB-V1 MDR tox inconclusive, DT40 TDP1 CPT 25.9µM
O=C(Nc1cccc(Cl)c1)OCCN1CCN(Cc2ccccc2)CCC1=O	TDP1 cell noCPT 18µM, KB-V1 MDR tox inconclusive, DT40 TDP1 CPT inconclusive
CC1(c2nnnn2-c2ccc3c(c2)OCCO3)CCC(=O)N1C1CC1 (configuration not stated)	none
O=C1c2ccccc2NC(c2cccc(Cl)c2)N1N=C1CCCCCC1 (configuration not stated)	KB-3-1 cytotox inconclusive, KB-V1 MDR tox 25.9µM
O=C(CSc1ncn[nH]1)NCc1ccccc1Cl	none
COc1ccc2[nH]c(=O)c(CN(C(=O)c3cccc(Cl)c3)c3ccccc3OC)cc2c1	TDP1 cell noCPT inconclusive, DT40 TDP1 CPT 23µM (no result: HT1080 IDH1KD tx, HT1080NT lethal)
Cc1ccc(S(=O)(=O)N2CCN(C(=O)CN3CCOCC3)C2c2ccccc2)cc1 (configuration not stated)	TDP1 cell noCPT 16µM, DT40 TDP1 CPT inconclusive
Cc1ccc(CCNC(=O)c2cc3sccc3n2Cc2ccc(Cl)cc2)cc1	none (no result: HT1080 IDH1KD tx, HT1080NT lethal)
COc1cc(OC)c(N(C)S(=O)(=O)c2cccc(C(=O)OCC(=O)N(C)Cc3ccccc3)c2)cc1Cl	TDP1 cell noCPT 23.1µM, DT40 TDP1 CPT 16.4µM
C/C(=N\NC(=S)NC(C)C)c1ccccc1	TDP1 cell noCPT inconclusive, DT40 TDP1 CPT inconclusive
COc1ccccc1NS(=O)(=O)c1cc(NC(=O)c2cccs2)ccc1N1CCOCC1	TDP1 cell noCPT 2.6µM, DT40 TDP1 CPT 7.3µM
CCCCC(=O)OC1=C(C(=O)c2ccccc2)N(CCC)S(=O)(=O)c2ccccc21	KB-3-1 cytotox inconclusive, TDP1 cell noCPT 2.9µM, KB-V1 MDR tox inconclusive, DT40 TDP1 CPT 3.3µM (no result: HT1080 IDH1KD tx, HT1080NT lethal)
Cc1nnc(SCC(=O)c2c[nH]c3ccccc23)n1C1CC1	none
CC(=O)N1CCc2cc(S(=O)(=O)NC(Cc3ccccc3)C(=O)Nc3ccc(C)cc3C)ccc21 (configuration not stated)	DT40 TDP1 CPT inconclusive (no result: HT1080 IDH1KD tx, HT1080NT lethal)
Cc1ccc(Cc2c(-c3ccco3)nc3c(C)cc(Br)cn23)cc1	KB-3-1 cytotox inconclusive, HT1080 IDH1KD tx 15µM, TDP1 cell noCPT 6.5µM, HT1080NT lethal 26µM, KB-V1 MDR tox inconclusive, DT40 TDP1 CPT 3.7µM
CCOC(=O)C1CCCN(C(=O)Cc2ccc(C)cc2)C1 (configuration not stated)	TDP1 cell noCPT 18.4µM, DT40 TDP1 CPT inconclusive
CSc1nnnc2ccccc12	KB-V1 MDR tox inconclusive
COc1ccc(C2Nc3ccccc3C(=O)N2Cc2ccccc2)cc1CSc1ccccn1 (configuration not stated)	TDP1 cell noCPT 18.4µM, KB-V1 MDR tox 4.61µM, DT40 TDP1 CPT 23.1µM
COc1cccc(-c2ccc3c(N)c(C(=O)Nc4cc(C(F)(F)F)ccc4OC)sc3n2)c1	none (no result: HT1080 IDH1KD tx, HT1080NT lethal)
CN(C(=O)c1cccc(NC(=O)Cc2ccc(NC(=O)C3CCCN(C(=O)c4ccccc4)C3)cc2)c1)C1CCCC1 (configuration not stated)	TDP1 cell noCPT inconclusive, DT40 TDP1 CPT inconclusive

Screens (PubChem)
